Screens deposited in PubChem BioAssay by National Center for Advancing Translational Sciences (NCATS).
Compounds with a hit are over-represented: about 19% of the library has one in this group of screens.
IL1B secr inh – inhibitors of inflammasome signaling (IL-1 beta secretion). THP-1 LPS/ATP IL-1B secretion, AlphaLISA, 16 h; hits give low values. activity change, % at 57.5 µM. hit rate 4.7% among 360,000. AID 743279; in the data active = activity change below about -50%; inconclusive = mostly about -30% to -49%
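THP-1 cells pretreated 1 hr with compounds (up to 57.5 uM final), then stimulated with LPS (250 ng/mL final) plus ATP (1.25 mM final); secreted IL-1B measured by AlphaLISA after 16 hr, decreased signal indicating inhibition.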
HT1080 IDH1KD tx – toxicity to HT-1080 IDH1 knockdown cells (counter line). HT-1080 IDH1 knockdown viability, ATP luminescence, 48 h. Potency, µM (doses to about 46.1 µM), for the others: at the top dose activity, negative = toxicity, hits mostly cytotoxic. hit rate 2% among 360,000;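 also: potency is read from the fitted curve at half-maximal effect; 0% = DMSO wells and -100% = cell-free medium wells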
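Using the IDH1-knockdown HT-1080 line run in the same batch and compound series as the NT line, viability after 48 h at 37 °C was determined by CellTiter-Glo luminescence and expressed as % activity.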
TDP1 cell CPT – DT40-hTDP1 cell growth loss with CPT; chicken DT40 Tdp1-/-;hTDP1 cells + 20 nM CPT, ATP luminescence, 48 h; Potency, µM (titrated, usually from 46.2 µM), inactives show at the highest dose activity change, negative = growth inhibition, actives largely listed as inhibitors; hit rate 12% among 420,000; AID 686979; also: potency is read from the fitted curve at half-maximal effect; nearly all actives have a fitted effect of over 55% in size
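Chicken DT40 Tdp1-/- cells stably complemented with human TDP1 were seeded at 400 cells/well in medium containing 20 nM camptothecin, exposed to pin-transferred compounds, and grown at 37 °C for at least 48 hr. Viability was read as ATP luminescence.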
DT40 TDP1 no CPT – qHTS for Inhibitors of human tyrosyl-DNA phosphodiesterase 1 (TDP1): qHTS in cells in absence of CPT | DT40 Tdp1-/- hTDP1 cells, no CPT, ATP luminescence, 48 h | Potency, µM (doses to about 46.2 µM), for the others: top-dose activity change, negative = growth inhibition, usual class: inhibitors | hit rate 15% among 420,000; also: potency is read from the fitted curve at half-maximal effect; nearly all actives have a fitted effect of over 55% in size
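Chicken DT40 Tdp1-/- cells complemented with human TDP1, screened without camptothecin (DMSO vehicle only), 400 cells/well. Compounds pin-transferred, cells incubated at 37 °C for at least 48 hr. Growth read as ATP-dependent luminescence (CellTiter-Glo, 30 min at RT).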
HT1080NT lethal – kills 2HG-producing HT-1080-NT fibrosarcoma cells; Potency, µM (series often up to 46.1 µM), for the others: top-dose activity, negative = less viability, actives largely listed as cytotoxic; HT-1080-NT fibrosarcoma viability, CellTiter-Glo ATP luminescence, 48 h; hit rate 1.6% among 360,000;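 also: NT is the 2HG producing partner of a matched IDH1 knockdown line; potency is read from the fitted curve at half-maximal effect; 0% = DMSO-treated cells and -100% = media-only wells without cells; nearly all actives have a fitted effect of over 55% in size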
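Toxicity toward the 2HG-producing NT line was scored as %Activity, normalised to DMSO and no-cell wells, from CellTiter-Glo luminescence after 48 hours' treatment.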
Active calls of the source: *; i = inactive; ? = inconclusive; · = no result given; [ ] = remark or other dose. Unless noted, calls follow the shape of the dose curve; as a rule, active = well fitted curve in the direction sought with a large enough effect; inconclusive = small, poorly fitted or top-dose-only effect, or another doubt; inactive = no such curve, though single readings can be large; an effect the other way counts as inactive or inconclusive. Unless noted, % is scaled to controls: 0 for no effect and ±100 for the full control effect.

SMILES | IL1B secr inh | HT1080 IDH1KD tx | TDP1 cell CPT | DT40 TDP1 no CPT | HT1080NT lethal
O=C(CCNS(=O)(=O)c1ccc(OC(F)(F)F)cc1)Nc1cccc(S(=O)(=O)N2CCCC2)c1 | -5 | -1% | 18µM* | ? | 0%
O=C(CCNC(=O)c1ccc(Cl)cc1)Nc1ccc(S(=O)(=O)N2CCOCC2)cc1 | 16 | -3% | ? | -4% | -3%
CCN(CC)CCNC(=O)c1cc2c(s1)-c1ccccc1SC2 | -9 | ? | 23µM* | 16µM* | ?
O=C(Nc1ccc(F)c(Cl)c1)c1ccc2c(Cl)c3c(nc2c1)CCCC3 | · | · | -10% | -15% | ·
O=S(=O)(Nc1ccc2oc(-c3ccccc3)nc2c1)c1ccccc1 | ? | ? | -28% | -13% | ?
O=[N+]([O-])c1ccc(N2CCCC2)nc1 | · | 24% | 0% | -10% | 5%
CN(C)C(=O)c1cccc(-c2cnc3c(NC=O)cc(-c4ccccc4N(C)C)cn23)c1 | 24 | ? | 23µM* | 16µM* | -23%
CC(=O)N1N=C(c2cccc(O)c2)CC1c1cccs1 (configuration not stated) | -12 | -9% | 15µM* | ? | -1%
CC[C@]12c3[nH]c4ccccc4c3CCN1C(=O)C(CC(=O)NCCCn1ccnc1)C[C@@H]2C(=O)N1CCN(C(=O)c2ccco2)CC1 (some centres not stated) | -3 | 2% | 6% | -13% | -3%
COc1ccccc1CN(Cc1cccnc1)S(=O)(=O)c1ccc(-n2cnnn2)c(OC)c1 | -12 | -1% | -2% | 21µM* | 1%
CCOc1ccc(C2/C(=C(\O)c3ccc4c(c3)OCCO4)C(=O)C(=O)N2CCCn2ccnc2)cc1OC (configuration not stated) | 20 | 8% | -21% | 1% | 3%
O=C1c2cccnc2C(Nc2ccccc2Br)N1Cc1ccco1 (configuration not stated) | 8 | -3% | ? | 10% | -2%
Cc1cccc(OCCn2cnc(Cl)c2Cl)c1 | -52* | -7% | -28% | -16% | 7%
Cn1c(-n2cccc2)c(-c2c(-c3ccc(F)cc3)[nH]c3c2c(=O)n(C)c(=O)n3C)c(=O)n(C)c1=O | · | · | 2% | -14% | ·
Cc1ccc(NC(=O)CN2C(=O)C(C)(C)c3ccccc32)cc1 | · | · | 1% | ? | ·
O=C(CSc1ccccc1)Nc1ccc(Cl)c(S(=O)(=O)N2CCOCC2)c1 | -23 | -15% | -2% | -26% | -20%
O=c1cc(CSc2n[nH]c(-c3ccccc3)n2)[nH]c2ccccc12 | · | · | 26µM* | 26µM* | ·
COc1ccccc1/C=N\NC(=O)c1ccc(COc2ccc(C)c(C)c2)o1 | 6 | 2% | -1% | -22% | 0%
COc1ccc(Br)cc1C(=O)N/N=C/c1cccnc1 | 3 | 8% | 12% | 12% | 19%
CCCN(C(=O)c1cc(S(=O)(=O)N2CCCCCC2)ccc1OC)C1CCS(=O)(=O)C1 (configuration not stated) | -9 | 3% | -29% | 0% | 4%
CN(Cc1cccc(Cl)c1)C(=O)C1CSC2(C)CCC(=O)N12 (configuration not stated) | 15 | 16% | 18µM* | 21µM* | 12%
C=CCNC(=O)c1onc(CCl)c1C(=O)OC | 110 | 26µM* | 23µM* | ? | ?
CC(CC(=O)NCc1ccco1)S(=O)(=O)c1ccc2c(c1)CCN2C(=O)C1CC1 (configuration not stated) | 12 | ? | 18µM* | ? | -26%
COC(=O)CC(NC1CCN(c2nc(C)c3cc4c(cc3n2)CCC4)CC1)C(=O)OC (configuration not stated) | · | · | 14%[9.04 µM] | 2% | ·
Cc1cccc(-n2c(C)cc(/C=N\NC(=O)c3ccco3)c2C)c1 | -15 | 10% | ? | ? | 4%
SMILES | IL1B secr inh | HT1080 IDH1KD tx | TDP1 cell CPT | DT40 TDP1 no CPT | HT1080NT lethal
CCOC(=O)c1c(C)nn(-c2ccc(NC(=O)c3c(C)noc3C)cc2)c1C | -14 | -2% | ? | ? | -15%
O=C1CC(=C2c3ccccc3-c3ccccc32)C(=O)N1CCCCN1CCN(c2ccccc2)CC1 | -26 | ? | 18µM* | 16µM* | ?
O=C1N/C(=C\c2ccc(O)cc2)C(=O)c2ccccc21 | -4 | 18µM* | 3.2µM* | 7.1µM* | ?
CC1(c2ccc(OC(F)F)cc2)NC(=O)N(CC(=O)N2c3ccccc3NC(=O)C2(C)C)C1=O (configuration not stated) | 18 | -7% | -24% | -14% | -14%
CCOC(=O)C1=C(CSc2nc(-c3ccncc3)ccc2C#N)OC(N)=C(C#N)C1c1cccnc1 (configuration not stated) | ? | 8% | -17% | ? | 16%
Cc1ccc(S(=O)(=O)CCC(=O)OCC(=O)Nc2cc(F)ccc2C)cc1 | 7 | -5% | -10% | 0% | -2%
O=C(Nc1ccc2c(c1)OCO2)c1ccc2c(c1)OCO2 | i | 0% | ? | ? | -7%
CC(C)(C)OC(=O)NS(=O)(=O)NOCc1ccccc1 | · | · | ? | 5% | ·
CC(C)[C@H]1COCCS(=O)(=O)N1Cc1ccc(Cl)cc1 | -4 | -2% | ? | ? | -4%
CC1(C)Cc2c(sc3[nH]c(=S)n(Cc4ccco4)c(=O)c23)CO1 | ? | ? | 21µM* | ? | ?
COc1ccc(OC)c(NC(=O)N(C)CCc2c(C)nn(C)c2C)c1 | · | · | -2% | ? | ·
Cc1cc(OCc2cc(C(=O)N(C)C3CCOC3)no2)cc(C)c1Cl (configuration not stated) | -18 | -19% | 16µM* | 16µM* | -5%
CC(C)(C)OC(=O)C[C@H]1C/C=C\C[C@@H](CC(=O)NCCO)C(=O)N2CCC[C@H]2COC1=O | 69 | 14% | -8% | -3% | 9%
O=C(C1CCN(S(=O)(=O)c2ccccc2F)CC1)N1CCN(Cc2ccc3c(c2)OCO3)CC1 | -12 | 0% | 21µM* | ? | -11%[9.24 µM]
Cc1ccc(-n2nc(C)c3c(C)c(CCC(=O)NCC4CCCO4)c(=O)n(C)c32)cc1 (configuration not stated) | 4 | 8% | ? | 23µM* | 9%
CCOc1ccc(CNC(=O)COc2cc(=O)n(C)c3ccccc23)cc1 | · | · | -4% | ? | ·
CC1=NN(C(=O)c2ccc(Cn3nc(C)c([N+](=O)[O-])c3C)cc2)C(O)(C(F)(F)F)C1 (configuration not stated) | 6 | 1.8µM* | ? | -20% | 4.5µM*
Cn1c(SCC(N)=O)nc2c([nH]c3ccccc32)c1=O | · | · | 6% | -20% | ·
